# Data published in PMC7862700, “An all-to-all approach to the identification of sequence-specific readers for epigenetic DNA modifications on cytosine”.
# Assays:
# Test in all cases: DAPPL (digital affinity profiling via proximity ligation, sequencing); 10 mM Tris-HCl pH 7.5, 50 mM NaCl, 1 mM DTT, 4% glycerol, room temperature, 30 min; GST-TFs on glutathione beads, 16-mer random dsDNA library, 0.1% formaldehyde crosslink after washing; high values mean tight binding
# FEV = molecular target: T1, FEV (Homo sapiens, UniProt Q99581 1-238); conditions: protein: recombinant; tags: N-terminal GST; dsDNA, one strand shown
# T1 sequence: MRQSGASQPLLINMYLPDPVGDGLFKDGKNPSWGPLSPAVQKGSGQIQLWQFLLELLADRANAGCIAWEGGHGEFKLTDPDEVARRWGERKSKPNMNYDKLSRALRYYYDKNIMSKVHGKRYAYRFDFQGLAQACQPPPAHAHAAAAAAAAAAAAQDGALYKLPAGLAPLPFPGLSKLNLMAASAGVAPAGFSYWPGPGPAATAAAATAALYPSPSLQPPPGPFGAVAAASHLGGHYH
# Procedure, shortened: (§1)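 Binding signal is each hexamer's read frequency for a factor divided by its frequency in the tag-only sample. The factors were GST-fused human transcription factors from yeast, captured on glutathione beads, DNA-barcoded and pooled with that sample. Pools were incubated with 200 nmole of a random double-stranded 16-mer DNA library in Tris/NaCl/DTT/glycerol buffer at room temperature for 30 min, then washed, crosslinked with 0.1% formaldehyde, proximity-ligated with BsaI/T4 ligase (1 h, 37 °C), PCR-amplified and sequenced on an Illumina NextSeq500.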
# ETV5 = ETV5 (Homo sapiens, UniProt P41161 1-510); conditions: protein: recombinant; tags: N-terminal GST; dsDNA, one strand shown
# Procedure, shortened: as §1
# HSF1 = HSF1 (Homo sapiens, UniProt Q00613 1-529); conditions: protein: recombinant; tags: N-terminal GST; chain copies: 3; dsDNA, one strand shown
# Procedure, shortened: as §1
# SPIC = molecular target: T2, SPIC (Homo sapiens, UniProt Q8N5J4 1-248); conditions: protein: recombinant; tags: N-terminal GST; dsDNA, one strand shown
# T2 sequence: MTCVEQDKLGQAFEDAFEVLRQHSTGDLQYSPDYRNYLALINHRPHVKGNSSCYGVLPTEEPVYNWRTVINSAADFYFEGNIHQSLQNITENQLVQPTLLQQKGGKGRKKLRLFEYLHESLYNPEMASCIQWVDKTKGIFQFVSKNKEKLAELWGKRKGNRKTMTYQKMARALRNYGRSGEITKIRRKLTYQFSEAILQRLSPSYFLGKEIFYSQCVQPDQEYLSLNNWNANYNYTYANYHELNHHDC
# Procedure, shortened: as §1
# ELF4 = ELF4 (Homo sapiens, UniProt Q99607 1-663); conditions: protein: recombinant; tags: N-terminal GST; dsDNA, one strand shown
# Procedure, shortened: as §1
# ELK4 = molecular target: T3, ELK4 (Homo sapiens, UniProt P28324-2 1-405); conditions: protein: recombinant; tags: N-terminal GST; dsDNA, one strand shown
# T3 sequence: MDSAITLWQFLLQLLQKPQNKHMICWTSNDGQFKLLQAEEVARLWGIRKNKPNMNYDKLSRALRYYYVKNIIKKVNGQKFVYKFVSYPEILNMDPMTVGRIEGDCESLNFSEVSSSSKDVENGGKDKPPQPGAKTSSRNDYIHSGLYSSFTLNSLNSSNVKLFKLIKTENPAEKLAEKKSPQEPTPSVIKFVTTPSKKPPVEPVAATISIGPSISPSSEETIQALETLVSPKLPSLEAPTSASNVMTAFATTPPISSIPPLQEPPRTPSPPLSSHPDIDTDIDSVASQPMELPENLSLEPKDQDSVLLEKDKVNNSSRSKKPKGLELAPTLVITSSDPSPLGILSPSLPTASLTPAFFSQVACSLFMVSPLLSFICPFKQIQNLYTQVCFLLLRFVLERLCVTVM
# Procedure, shortened: as §1
# ETV2 = molecular target: T4, ETV2 (Homo sapiens, UniProt O00321 1-342); conditions: protein: recombinant; tags: N-terminal GST; dsDNA, one strand shown
# T4 sequence: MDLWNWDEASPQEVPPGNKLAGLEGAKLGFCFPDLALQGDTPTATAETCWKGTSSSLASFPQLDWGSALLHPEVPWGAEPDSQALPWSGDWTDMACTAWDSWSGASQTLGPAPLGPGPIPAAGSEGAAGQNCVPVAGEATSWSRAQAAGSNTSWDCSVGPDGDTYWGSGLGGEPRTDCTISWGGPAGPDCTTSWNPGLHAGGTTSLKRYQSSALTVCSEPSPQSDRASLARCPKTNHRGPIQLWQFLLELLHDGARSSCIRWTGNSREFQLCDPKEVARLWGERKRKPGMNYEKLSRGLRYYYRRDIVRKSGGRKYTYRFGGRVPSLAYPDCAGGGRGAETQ
# Procedure, shortened: as §1
# ELF3 = molecular target: T5, ELF3 (Homo sapiens, UniProt P78545 1-371); conditions: protein: recombinant; tags: N-terminal GST; dsDNA, one strand shown
# T5 sequence: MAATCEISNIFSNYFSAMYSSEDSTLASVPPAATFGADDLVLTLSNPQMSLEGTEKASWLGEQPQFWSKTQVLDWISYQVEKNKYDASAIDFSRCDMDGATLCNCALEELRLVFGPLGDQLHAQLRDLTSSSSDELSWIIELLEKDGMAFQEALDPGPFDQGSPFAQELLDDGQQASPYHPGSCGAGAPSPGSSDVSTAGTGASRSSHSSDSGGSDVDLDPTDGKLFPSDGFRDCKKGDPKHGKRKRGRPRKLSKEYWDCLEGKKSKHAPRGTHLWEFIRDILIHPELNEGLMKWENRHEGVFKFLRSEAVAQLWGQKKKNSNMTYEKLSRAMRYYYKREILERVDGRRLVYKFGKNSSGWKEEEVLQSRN
# Procedure, shortened: as §1
# CRX = CRX (Homo sapiens, UniProt O43186 1-299); conditions: protein: recombinant; tags: N-terminal GST; dsDNA, one strand shown
# Procedure, shortened: as §1
# ETV1 = ETV1 (Homo sapiens, UniProt P50549 1-477); conditions: protein: recombinant; tags: N-terminal GST; dsDNA, one strand shown
# Procedure, shortened: as §1
# ERF = molecular target: T6, ERF (Homo sapiens, UniProt P50548 1-548); conditions: protein: recombinant; tags: N-terminal GST; dsDNA, one strand shown
# T6 sequence: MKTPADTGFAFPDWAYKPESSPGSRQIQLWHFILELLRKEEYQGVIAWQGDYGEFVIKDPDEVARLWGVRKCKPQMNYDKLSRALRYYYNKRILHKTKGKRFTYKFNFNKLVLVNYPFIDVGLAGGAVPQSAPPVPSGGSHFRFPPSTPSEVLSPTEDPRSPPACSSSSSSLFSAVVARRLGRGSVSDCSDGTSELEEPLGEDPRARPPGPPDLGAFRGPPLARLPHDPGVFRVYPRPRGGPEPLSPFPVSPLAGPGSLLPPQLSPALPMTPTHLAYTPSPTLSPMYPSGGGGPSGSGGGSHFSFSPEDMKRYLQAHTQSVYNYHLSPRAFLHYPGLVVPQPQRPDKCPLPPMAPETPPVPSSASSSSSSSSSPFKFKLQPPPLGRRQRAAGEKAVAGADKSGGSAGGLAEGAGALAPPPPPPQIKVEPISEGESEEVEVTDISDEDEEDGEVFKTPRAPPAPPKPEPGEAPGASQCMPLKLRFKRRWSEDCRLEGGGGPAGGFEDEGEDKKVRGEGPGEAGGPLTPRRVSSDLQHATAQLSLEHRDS
# Procedure, shortened: as §1
# ETV3L = molecular target: T7, ETV3L (Homo sapiens, UniProt Q6ZN32 1-361); conditions: protein: recombinant; tags: N-terminal GST; dsDNA, one strand shown
# T7 sequence: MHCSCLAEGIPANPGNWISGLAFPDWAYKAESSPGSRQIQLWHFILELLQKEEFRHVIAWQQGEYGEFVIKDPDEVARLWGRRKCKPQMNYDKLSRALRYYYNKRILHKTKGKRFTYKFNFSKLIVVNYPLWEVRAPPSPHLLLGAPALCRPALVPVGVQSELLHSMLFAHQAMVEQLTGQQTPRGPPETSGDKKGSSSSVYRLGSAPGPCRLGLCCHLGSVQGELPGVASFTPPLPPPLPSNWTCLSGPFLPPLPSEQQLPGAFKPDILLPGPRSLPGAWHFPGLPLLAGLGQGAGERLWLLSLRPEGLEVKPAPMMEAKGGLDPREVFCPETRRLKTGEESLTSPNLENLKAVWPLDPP
# Procedure, shortened: as §1
# ETS2 = molecular target: T8, ETS2 (Homo sapiens, UniProt P15036 1-469); conditions: protein: recombinant; tags: N-terminal GST; dsDNA, one strand shown
# T8 sequence: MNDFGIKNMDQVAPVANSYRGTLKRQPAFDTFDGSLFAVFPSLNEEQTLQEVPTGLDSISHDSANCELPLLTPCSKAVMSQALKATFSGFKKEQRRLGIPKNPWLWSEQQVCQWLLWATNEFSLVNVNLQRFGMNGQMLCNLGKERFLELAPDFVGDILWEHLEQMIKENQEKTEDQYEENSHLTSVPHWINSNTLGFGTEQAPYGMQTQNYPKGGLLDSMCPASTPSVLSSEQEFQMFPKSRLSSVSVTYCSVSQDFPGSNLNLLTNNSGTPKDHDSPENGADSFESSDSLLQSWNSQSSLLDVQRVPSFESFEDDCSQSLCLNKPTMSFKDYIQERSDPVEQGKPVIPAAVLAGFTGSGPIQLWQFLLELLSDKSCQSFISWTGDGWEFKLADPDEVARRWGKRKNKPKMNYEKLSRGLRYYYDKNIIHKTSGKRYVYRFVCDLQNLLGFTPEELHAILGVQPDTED
# Procedure, shortened: as §1
# SPDEF = molecular target: T9, SPDEF (Homo sapiens, UniProt O95238 1-335); conditions: protein: recombinant; tags: N-terminal GST; dsDNA, one strand shown
# T9 sequence: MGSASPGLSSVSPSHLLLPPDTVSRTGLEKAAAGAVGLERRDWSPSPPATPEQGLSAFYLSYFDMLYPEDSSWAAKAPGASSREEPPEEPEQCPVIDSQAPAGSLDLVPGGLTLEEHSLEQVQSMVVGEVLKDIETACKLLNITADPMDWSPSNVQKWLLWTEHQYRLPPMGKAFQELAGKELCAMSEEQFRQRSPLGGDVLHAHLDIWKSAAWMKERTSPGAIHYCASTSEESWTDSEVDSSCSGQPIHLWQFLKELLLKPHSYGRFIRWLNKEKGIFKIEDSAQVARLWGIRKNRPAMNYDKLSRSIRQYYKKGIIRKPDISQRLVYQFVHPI
# Procedure, shortened: as §1
# ETV7 = molecular target: T10, ETV7 (Homo sapiens, UniProt Q9Y603 1-341); conditions: protein: recombinant; tags: N-terminal GST; dsDNA, one strand shown
# T10 sequence: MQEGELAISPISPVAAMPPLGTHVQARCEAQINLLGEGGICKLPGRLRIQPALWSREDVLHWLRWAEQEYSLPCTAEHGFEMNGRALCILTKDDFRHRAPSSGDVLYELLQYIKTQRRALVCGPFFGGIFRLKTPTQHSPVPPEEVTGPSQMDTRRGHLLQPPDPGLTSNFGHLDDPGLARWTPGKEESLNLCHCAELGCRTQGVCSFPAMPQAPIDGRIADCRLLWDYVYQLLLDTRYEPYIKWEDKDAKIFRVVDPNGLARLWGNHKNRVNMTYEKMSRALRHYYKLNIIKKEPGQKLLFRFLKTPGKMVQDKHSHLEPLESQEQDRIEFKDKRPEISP
# Procedure, shortened: as §1
# ELF5 = molecular target: T11, ELF5 (Homo sapiens, UniProt Q9UKW6-2 1-255); conditions: protein: recombinant; tags: N-terminal GST; dsDNA, one strand shown
# T11 sequence: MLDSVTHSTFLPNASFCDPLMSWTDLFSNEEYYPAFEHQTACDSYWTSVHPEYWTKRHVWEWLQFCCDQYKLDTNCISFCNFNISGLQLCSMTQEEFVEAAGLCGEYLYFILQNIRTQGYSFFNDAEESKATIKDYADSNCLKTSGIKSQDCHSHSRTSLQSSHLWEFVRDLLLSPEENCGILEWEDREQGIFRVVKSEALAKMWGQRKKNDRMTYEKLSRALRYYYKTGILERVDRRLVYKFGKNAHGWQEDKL
# Procedure, shortened: as §1
# ETV3 = molecular target: T12, ETV3 (Homo sapiens, UniProt P41162-2 1-143); conditions: protein: recombinant; tags: N-terminal GST; dsDNA, one strand shown
# T12 sequence: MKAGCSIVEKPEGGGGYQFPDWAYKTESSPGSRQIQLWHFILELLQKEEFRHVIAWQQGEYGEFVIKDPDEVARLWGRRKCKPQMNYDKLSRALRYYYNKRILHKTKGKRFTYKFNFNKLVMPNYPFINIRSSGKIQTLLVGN
# Procedure, shortened: as §1
# ETV6 = ETV6 (Homo sapiens, UniProt P41212 1-452); conditions: protein: recombinant; tags: N-terminal GST; dsDNA, one strand shown
# Procedure, shortened: as §1
# Chain of ETV5 (P41161 whole entry): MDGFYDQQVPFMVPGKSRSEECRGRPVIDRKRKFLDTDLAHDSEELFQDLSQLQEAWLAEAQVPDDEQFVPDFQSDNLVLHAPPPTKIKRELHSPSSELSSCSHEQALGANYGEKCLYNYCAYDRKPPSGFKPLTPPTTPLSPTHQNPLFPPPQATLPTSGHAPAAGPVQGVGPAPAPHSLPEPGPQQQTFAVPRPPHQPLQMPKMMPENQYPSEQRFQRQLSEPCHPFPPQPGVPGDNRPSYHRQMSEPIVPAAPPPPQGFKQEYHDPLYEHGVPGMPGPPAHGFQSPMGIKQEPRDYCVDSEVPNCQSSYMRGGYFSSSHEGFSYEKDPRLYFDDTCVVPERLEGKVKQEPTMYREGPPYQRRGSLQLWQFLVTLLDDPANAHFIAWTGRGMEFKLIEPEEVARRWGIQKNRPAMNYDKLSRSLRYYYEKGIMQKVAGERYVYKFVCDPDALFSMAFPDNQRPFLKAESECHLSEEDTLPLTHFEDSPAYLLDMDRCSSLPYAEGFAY
# Chain of ETV1 (P50549 whole entry): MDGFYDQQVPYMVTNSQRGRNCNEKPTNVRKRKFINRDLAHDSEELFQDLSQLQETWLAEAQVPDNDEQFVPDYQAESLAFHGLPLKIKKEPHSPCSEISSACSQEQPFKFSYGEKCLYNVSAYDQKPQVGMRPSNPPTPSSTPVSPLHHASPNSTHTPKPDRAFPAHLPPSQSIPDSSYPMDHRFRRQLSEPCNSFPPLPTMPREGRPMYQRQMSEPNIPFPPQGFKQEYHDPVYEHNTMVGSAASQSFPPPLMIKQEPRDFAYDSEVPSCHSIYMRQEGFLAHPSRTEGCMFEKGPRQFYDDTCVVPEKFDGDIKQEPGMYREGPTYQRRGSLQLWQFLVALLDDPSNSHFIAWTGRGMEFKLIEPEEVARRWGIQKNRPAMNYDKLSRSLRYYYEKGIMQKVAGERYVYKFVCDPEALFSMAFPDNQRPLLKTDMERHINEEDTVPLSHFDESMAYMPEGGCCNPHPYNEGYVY
# Chain of ETV6 (P41212 whole entry): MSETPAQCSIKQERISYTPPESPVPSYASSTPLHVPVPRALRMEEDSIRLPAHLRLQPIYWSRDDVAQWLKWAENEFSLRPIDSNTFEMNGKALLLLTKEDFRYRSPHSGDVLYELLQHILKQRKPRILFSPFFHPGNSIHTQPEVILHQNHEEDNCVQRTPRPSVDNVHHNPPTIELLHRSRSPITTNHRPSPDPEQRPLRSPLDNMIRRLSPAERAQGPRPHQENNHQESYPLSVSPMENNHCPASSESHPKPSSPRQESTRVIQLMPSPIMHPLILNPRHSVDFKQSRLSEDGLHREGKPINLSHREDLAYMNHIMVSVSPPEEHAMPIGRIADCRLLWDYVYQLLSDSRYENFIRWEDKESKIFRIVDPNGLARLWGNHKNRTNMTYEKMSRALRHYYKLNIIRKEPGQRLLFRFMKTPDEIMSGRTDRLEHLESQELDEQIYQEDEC
# Chain of ELF4 (Q99607 whole entry): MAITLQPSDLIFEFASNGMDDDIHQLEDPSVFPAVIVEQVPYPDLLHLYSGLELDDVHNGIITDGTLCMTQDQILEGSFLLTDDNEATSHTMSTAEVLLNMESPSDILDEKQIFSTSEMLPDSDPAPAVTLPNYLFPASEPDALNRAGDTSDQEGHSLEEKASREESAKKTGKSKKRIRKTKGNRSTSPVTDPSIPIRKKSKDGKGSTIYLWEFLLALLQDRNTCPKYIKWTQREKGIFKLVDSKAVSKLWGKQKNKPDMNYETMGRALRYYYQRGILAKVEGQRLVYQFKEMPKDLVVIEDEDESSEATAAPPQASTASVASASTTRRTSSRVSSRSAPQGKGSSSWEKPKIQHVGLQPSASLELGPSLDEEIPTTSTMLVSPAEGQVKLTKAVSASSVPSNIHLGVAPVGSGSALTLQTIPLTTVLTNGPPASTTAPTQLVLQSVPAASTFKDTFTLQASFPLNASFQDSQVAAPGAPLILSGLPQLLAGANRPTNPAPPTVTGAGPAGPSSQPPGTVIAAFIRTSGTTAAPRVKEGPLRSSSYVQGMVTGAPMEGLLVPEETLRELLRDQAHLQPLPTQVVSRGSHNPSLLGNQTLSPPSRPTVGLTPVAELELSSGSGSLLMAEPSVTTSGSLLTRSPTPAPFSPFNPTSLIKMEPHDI
# Chain of HSF1 (Q00613 whole entry): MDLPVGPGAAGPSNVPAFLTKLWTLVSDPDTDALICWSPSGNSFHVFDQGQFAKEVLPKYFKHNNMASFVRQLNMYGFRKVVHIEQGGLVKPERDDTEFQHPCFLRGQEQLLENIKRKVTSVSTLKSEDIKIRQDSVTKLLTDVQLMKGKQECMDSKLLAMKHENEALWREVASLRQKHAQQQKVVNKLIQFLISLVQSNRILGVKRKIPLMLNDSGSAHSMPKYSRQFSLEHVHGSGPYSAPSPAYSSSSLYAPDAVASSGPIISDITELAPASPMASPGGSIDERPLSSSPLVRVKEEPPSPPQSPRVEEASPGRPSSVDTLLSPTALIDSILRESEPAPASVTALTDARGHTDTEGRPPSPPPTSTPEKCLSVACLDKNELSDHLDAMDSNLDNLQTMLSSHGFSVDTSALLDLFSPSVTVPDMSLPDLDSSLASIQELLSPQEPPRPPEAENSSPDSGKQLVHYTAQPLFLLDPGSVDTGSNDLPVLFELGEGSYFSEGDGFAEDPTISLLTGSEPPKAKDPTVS
# Chain of CRX (O43186 whole entry): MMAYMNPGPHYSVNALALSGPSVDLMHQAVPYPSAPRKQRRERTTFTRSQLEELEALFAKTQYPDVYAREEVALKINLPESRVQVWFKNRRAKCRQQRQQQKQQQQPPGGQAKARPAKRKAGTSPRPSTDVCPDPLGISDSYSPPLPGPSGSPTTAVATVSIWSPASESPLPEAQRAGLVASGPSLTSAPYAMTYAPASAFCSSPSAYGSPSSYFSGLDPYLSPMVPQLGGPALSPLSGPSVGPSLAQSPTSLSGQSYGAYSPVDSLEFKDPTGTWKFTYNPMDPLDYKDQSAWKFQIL
sequence,measurement,setting,value
CTAACG,binding signal,FEV,"1.19 fold enrichment (6-mer frequency, TF over GST control)"
same,binding signal,ETV5,"1.19 fold enrichment (6-mer frequency, TF over GST control)"
same,binding signal,HSF1,"1.09 fold enrichment (6-mer frequency, TF over GST control)"
same,binding signal,SPIC,"1.04 fold enrichment (6-mer frequency, TF over GST control)"
same,binding signal,ELF4,"1.17 fold enrichment (6-mer frequency, TF over GST control)"
same,binding signal,ELK4,"1.19 fold enrichment (6-mer frequency, TF over GST control)"
same,binding signal,ETV2,"1.01 fold enrichment (6-mer frequency, TF over GST control)"
same,binding signal,ELF3,"1.18 fold enrichment (6-mer frequency, TF over GST control)"
same,binding signal,CRX,"1.1 fold enrichment (6-mer frequency, TF over GST control)"
same,binding signal,ETV1,"1.11 fold enrichment (6-mer frequency, TF over GST control)"
same,binding signal,ERF,"1.23 fold enrichment (6-mer frequency, TF over GST control)"
same,binding signal,ETV3L,"1.25 fold enrichment (6-mer frequency, TF over GST control)"
same,binding signal,ETS2,"1.15 fold enrichment (6-mer frequency, TF over GST control)"
same,binding signal,SPDEF,"1.16 fold enrichment (6-mer frequency, TF over GST control)"
same,binding signal,ETV7,"1.26 fold enrichment (6-mer frequency, TF over GST control)"
same,binding signal,ELF5,"1.12 fold enrichment (6-mer frequency, TF over GST control)"
same,binding signal,ETV3,"1.17 fold enrichment (6-mer frequency, TF over GST control)"
same,binding signal,ETV6,"1.16 fold enrichment (6-mer frequency, TF over GST control)"
